According to PubChem BioAssay (Tox21):
Records with an inconclusive call do not appear. A number with no mark means an inactive call. Active and inactive are the calls of the source. The call rests on the fitted dose curve; in most records, active means well fitted cell-killing curve with a large enough effect in the repeat runs; inconclusive means weak or mixed curves, or effect the other way; inactive means flat fitted curve, though single readings scatter.

experiment: Nuclear factor erythroid 2-related factor 2/antioxidant responsive element (Nrf2/ARE) small molecule agonists: qHTS cell viability counter screen in human keratinocytes (AID 1919968); conditions: KeratinoSens HaCaT ARE cells viability, CellTiter-Fluor, 24 h; series mostly up to 92.4 µM; activity change, negative = cytotoxicity: at the top concentration; further: nearly all actives have a fitted effect of over 55% in size
Text: U.S. Tox21 Program National Center for Advancing Translational Sciences [NCATS] Division of Preclinical Innovation [DPI] U.S. Environmental Protection Agency [EPA] National Institutes of Environmental Health Sciences [NIEHS] National Toxicology Program [NTP] U.S. Food and Drug Administration [FDA] Tox21 Assay Overview: Oxidative stress has been implicated in the pathogenesis of a variety of diseases ranging from cancer to neurodegeneration. The antioxidant response element (ARE) signaling pathway plays an important role in the amelioration of oxidative stress. The KeratinoSens (Givaudan, Switzerland) is an in vitro test method which quantifies luciferase induction as a measure of activation of Keap1-Nrf2-antioxidationt/electrophile response element (ARE) dependant pathway in HaCaT human keratinocytes stably transfected with a selectable plasmid. The KeratinoSens assay is a cell-based assay with a reporter cell line to detect potential skin sensitizers by their ability to induce the Nrf2/ARE-response. The activation of the report gene under culture conditions can be detected by ONE-Glo Luciferase Assay System (Promega, Madison, WI). This cell line has been used to screen the Tox21 10K compound library to identify agonists that induce oxidative stress. The cytotoxicity of the Tox21 compound library against the KS-ARE cell line was tested in parallel by measuring the cell viability using CellTiter- Fluor assay system (Promega, Madison, WI) in the same wells.
Tox21 Assay Protocol Summary: HaCaT derived cell line KeratinoSens were dispensed at 1,500 cells/5uL/well in 1536-well white wall/solid bottom plates using a Multidrop Combi (ThermoFisher Scientific, Waltham, MA) dispenser. After the assay plates were incubated at 37 C/5% CO2 for 5 h, 23 nL of compounds dissolved in DMSO, positive controls or DMSO only was transferred to the assay plate by a pintool workstation (Kalypsys, San Diego, CA). The plates were incubated at 37 C/5% CO2 for 23 h, followed by addition of 1uL/well of CellTiter-Fluor reagent into the assay plates using a Flying Reagent Dispenser (Aurora Discovery, San Diego, CA) for cell viability readout that measures cytotoxicity. After 1 h incubation at 37 C/5% CO2 the fluorescence intensity was measured using a ViewLux (PerkinElmer, Shelton, CT) plate reader.
On the % scale 0 is the no-effect control and ±100 the full control effect; potency means the concentration at half of the fitted maximal effect.

First: Oc1ccc(Cc2ccccc2)cc1
Second: Cc1cccc(Nc2ccccc2)c1
The “activity change, negative = cytotoxicity” value of the first is lower: -6.89% for the first, 0.441% for the second.

First: C=Cc1ccncc1
Second: OC/C=C/c1ccccc1
The “activity change, negative = cytotoxicity” value of the first is lower: 0.0993% for the first, 7.69% for the second.

Going from `CCCn1cc[n+](C)c1C` to `CCC(=O)C1CC(C(C)C)CC=C1C` (stereo not given), the “activity change, negative = cytotoxicity” value falls from 9.85% to 4.39%.

First: CCCCCCC(=O)c1ccccc1
Second: C=C(C)C(=O)OCc1ccccc1
The “activity change, negative = cytotoxicity” value of the first is higher: 1.26% for the first, -1.92% for the second.

First: CC1(CO)CN(c2ccccc2)NC1=O (stereo not given)
Second: O=C1Cc2ccccc2N1c1c(Cl)cccc1Cl
The “activity change, negative = cytotoxicity” value of the first is lower: -1.63% for the first, 4.53% for the second.

Going from `COc1cc(S(=O)(=O)Nc2ccccc2)c(OC)cc1N` to `O=C1NC(=O)c2cccc3cccc1c23`, the “activity change, negative = cytotoxicity” value rises from 0.722% to 3.75%.

First: CCOC(=O)OCC
Second: CCCCCC(C)O (stereo not given)
The “activity change, negative = cytotoxicity” value of the first is higher: 1.53% for the first, -6.25% for the second.

Compared with `CCC(Cl)CCC(Cl)C(Cl)CC(Cl)C(Cl)C(Cl)CCl` (stereo not given), `CCCC/C=C/CCCCO` is lower in “activity change, negative = cytotoxicity” value: 10.2% for the first, -0.724% for the second.

First: CCCCCCCC/C=C\CCCCCCCC(=O)OCCO
Second: CC(=O)O[Si](C)(OC(C)=O)OC(C)=O
The “activity change, negative = cytotoxicity” value of the first is lower: 0.134% for the first, 1.49% for the second.

Going from `OCCN1CCOCC1` to `CC1(C)CC(O)CC(C)(C)N1[O]`, the “activity change, negative = cytotoxicity” value falls from 2.37% to 1.13%.

With `COc1nccnc1CC(C)C` the “activity change, negative = cytotoxicity” value was -4.1%.

For `O=CO`, the activity change, negative = cytotoxicity was 0.89% [at 8.39 µM].

First: COc1c2occc2c(OC)c2c(=O)cc(C)oc12
Second: Cc1onc(-c2ccccc2Cl)c1C(=O)N[C@@H]1C(=O)N2[C@@H]1SC(C)(C)[C@@H]2C(=O)O
The “activity change, negative = cytotoxicity” value of the first is higher: 3.96% [at 42.5 µM] for the first, -3.52% [at 42.5 µM] for the second.

Compared with `CCOC(=O)OC(C)OC(=O)[C@@H]1N2C(=O)[C@@H](NC(=O)[C@H](N)c3ccccc3)[C@H]2SC1(C)C` (stereo not given in full), `CCC(C(=O)NC(=O)NC(C)=O)c1ccccc1` (stereo not given) is higher in “activity change, negative = cytotoxicity” value: -7.03% [at 42.5 µM] for the first, 1.18% [at 42.5 µM] for the second.

Compared with `C[C@@H](CN(C)C)CN1c2ccccc2Sc2ccccc21`, `O=C(Nc1ccc(C(=O)O)c(O)c1)c1ccccc1` is higher in “activity change, negative = cytotoxicity” value: -5.44% [at 42.5 µM] for the first, -1.18% [at 42.5 µM] for the second.

Compared with `Oc1ccccc1-c1nnco1`, `c1ccc2sc(SN3CCOCC3)nc2c1` is lower in “activity change, negative = cytotoxicity” value: 8.81% [at 42.5 µM] for the first, -9.86% [at 42.5 µM] for the second.

Compared with `CN1CCC(=C2c3ccccc3CCc3cccnc32)CC1`, `CC[C@]12CCCN3CCc4c(n(c5ccccc45)C(=O)C1)[C@@H]32` is higher in “activity change, negative = cytotoxicity” value: -14.8% [at 42.5 µM] for the first, -3.05% [at 42.5 µM] for the second.

Going from `NCCc1cnc[nH]1` to `CN(C)CCOC(=O)C(c1ccccc1)C1(O)CCCC1` (stereo not given), the “activity change, negative = cytotoxicity” value rises from 1.09% [at 42.5 µM] to 4.07% [at 42.5 µM].

For `CC[C@H]1OC(=O)[C@H](C)[C@@H](O[C@H]2C[C@@](C)(OC)[C@@H](O)[C@H](C)O2)[C@H](C)[C@@H](O[C@@H]2O[C@H](C)C[C@H](N(C)C)[C@H]2O)[C@](C)(O)C[C@@H](C)/C(=N\OCOCCOC)[C@H](C)[C@@H](O)[C@]1(C)O`, the “activity change, negative = cytotoxicity” value was -1.86% [at 42.5 µM].

For `NC(=O)N1C(=O)C(C(=O)c2cc(Cl)cs2)c2cc(F)c(Cl)cc21` (stereo not given), the Potency was 24.3 µM (active).
For `O=C=NC1CCC(CC2CCC(N=C=O)CC2)CC1` (stereo not given), the Potency was 12.2 µM (active).
For `CCOC(=O)c1ccc(C2CCC(NC[C@H](O)COc3ccc(O)c(NS(C)(=O)=O)c3)CC2)cc1` (stereo not given in full), the Potency was 56.4 µM (active).
In the case of `CC(C)c1ccc2c(c1)CC[C@H]1[C@](C)(CN)CCC[C@]21C`, the Potency was 12.2 µM (active).

`O=C(O)CN(CCOCCOCCN(CC(=O)O)CC(=O)O)CC(=O)O` showed an activity change, negative = cytotoxicity of -7.96% [at 0.349 µM].
